pPAFAH FP inh: pPAFAH (human) enzyme inhibition; Q13093; recombinant pPAFAH, FP-rhodamine probe fluorescence polarization; inhibition, % at 3.39 µM; 330,000 tested, 1.5% active; AID 463082;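 active = inhibition above the mean inhibition across the screen plus 3 SD, cut at about 25% in these data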;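 note: inhibitors block binding of the rhodamine activity-based probe so polarization drops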
Fam108B counter: blocks mouse Fam108B hydrolase in RBBP9 counter-screen | inhibition, % at 9.51 µM | recombinant Fam108B, FP-Rh probe fluorescence polarization | 300,000 tested, 0.33% active | AID 1947;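 active = inhibition above the screen mean inhibition plus 3 SD, computed separately per campaign, cut at about 18% in these data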;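 note: inhibitors lower polarization as less probe binds the enzyme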
PAFAH2 FP inh: inhibitors of human PAFAH2 | Q99487 | recombinant PAFAH2, FP-rhodamine activity probe, fluorescence polarization | inhibition, % at 3.39 µM | 340,000 tested, 0.99% active;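 active = inhibition above the mean over all tested compounds plus 3 SD, cut at about 30% in these data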;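 note: inhibitors block probe labeling of enzyme so polarization drops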
PAFAH1B3 FP inh: inhibitors of human PAFAH1B3 | Q15102 | recombinant PAFAH1B3, FP-rhodamine probe, fluorescence polarization | inhibition, % at 3.39 µM | 340,000 tested, 0.28% active;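 active = inhibition above the screen-wide average of all tested compounds plus 3 SD, cut at about 25% in these data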
Target sequence (Q15102 whole entry, looked up): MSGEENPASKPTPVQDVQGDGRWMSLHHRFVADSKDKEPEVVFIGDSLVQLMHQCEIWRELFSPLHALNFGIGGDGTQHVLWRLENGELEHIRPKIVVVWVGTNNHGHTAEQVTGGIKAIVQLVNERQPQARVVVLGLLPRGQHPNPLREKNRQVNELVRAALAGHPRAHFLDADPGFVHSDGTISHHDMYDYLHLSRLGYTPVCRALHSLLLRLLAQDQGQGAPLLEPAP
PAFAH1B2 FP inh: blocks human PAF acetylhydrolase 1b catalytic subunit 2. P68402. recombinant PAFAH1B2, FP-rhodamine activity probe, fluorescence polarization. 340,000 tested, 1.2% active. inhibition, % at 3.39 µM;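 active = inhibition above the mean of all tested compounds plus 3 SD, cut at about 24% in these data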
Target sequence (P68402 whole entry, looked up): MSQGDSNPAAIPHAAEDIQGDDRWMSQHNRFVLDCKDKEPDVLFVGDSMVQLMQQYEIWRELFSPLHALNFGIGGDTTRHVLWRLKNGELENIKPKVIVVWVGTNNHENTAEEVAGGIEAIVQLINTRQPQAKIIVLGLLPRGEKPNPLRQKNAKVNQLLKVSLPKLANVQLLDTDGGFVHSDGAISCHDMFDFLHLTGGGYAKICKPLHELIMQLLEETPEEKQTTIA
PME-1 primary: PME-1 (human) inhibition | recombinant PME-1, FP-Rh probe fluorescence polarization | inhibition, % at 5.9 µM | 320,000 tested, 0.53% active | AID 2130;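 active = inhibition above the campaign mean of all compounds plus 3 SD, cut at about 26% in these data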;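 note: competitive labeling of PME-1 active site by serine hydrolase directed probe; inhibitors block probe labeling so polarization falls and inhibition rises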
Hits are given with their value; - = inactive; . = no result shown. Shown are actives, neighbours in structure and some others; about 2.9% of the full set was active somewhere.

SMILES	pPAFAH FP inh	Fam108B counter	PAFAH2 FP inh	PAFAH1B3 FP inh	PAFAH1B2 FP inh	PME-1 primary
COc1ccccc1CCc1nnc(N)s1	-	-	-	-	-	-
COc1ccccc1-n1c(SCC(=O)N2CCOCC2)nc(O)cc1=O	34	-	-	-	-	-
COc1cc(/C=C2\C(=O)N(c3ccc(NC(C)=O)cc3)N=C2c2ccccc2)ccc1O	-	-	-	-	-	-
O=C(C[C@@H]1C/C=C/CC[C@@H](Cc2ccc(F)cc2)C(=O)O[C@H](c2ccccc2)CNC1=O)NCCO	-	.	-	-	24.2	.
O=C(Nc1ccccc1)ON=C1c2ccccc2-c2ccccc21	-	-	-	-	-	-
Cc1ccc(C(=O)/C=C/c2cc(Br)cc(Br)c2O)o1	31	-	34	-	-	-
O=C(O)c1cc(NN=Nc2ccc(Br)cc2)cc([N+](=O)[O-])c1	-	-	-	-	-	40
Cc1ccc(S(=O)(=O)CCC(=O)NCCN2C(=O)S/C(=C\c3ccccc3)C2=O)cc1	-	-	-	-	-	35.1
Cc1ccc(C2SCC(=O)N2Cc2ccccc2)cc1 (stereo not drawn)	-	-	-	-	29	-
Cc1ccc(C(=O)OCC(=O)Nc2ccc3[nH]c(=O)[nH]c3c2)cc1S(=O)(=O)N1CCOCC1	-	-	-	-	-	-
O=C(Nc1ccccc1Cl)ON=C1c2ccccc2-c2ccccc21	-	-	-	26	-	-
O=C(Cc1ccc(Br)cc1)c1ccc(O)cc1O	-	-	-	-	82	-
COc1cccc(Nc2nc3ccccc3nc2NS(=O)(=O)c2cccs2)c1	32	-	-	-	-	-
O=C(NNc1nc2c(F)cccc2s1)c1ccc(F)cc1	-	-	-	-	-	-
Cc1cc(C(=O)COC(=O)/C=C/c2cccc(F)c2)c(C)n1C	-	-	-	-	-	-
Cc1ccc(-n2nc3c(c2NC(=O)c2ccccc2Br)CS(=O)C3)cc1 (stereo not drawn)	-	-	-	-	-	-
Cc1ccc(-c2c(C(=O)Nc3ccccc3C)c(C)[nH]c(=S)c2C#N)o1	27	-	.	.	.	-
O=C(/C=C/c1ccco1)N(c1ccccn1)c1ccccn1	33	-	-	-	-	-
CCC(=O)NC(c1ccc(C)cc1)c1cc([N+](=O)[O-])c2cccnc2c1O (stereo not drawn)	32	-	-	-	-	-
O=S(=O)(NOCc1ccc(Cl)cc1)c1ccc(Cl)cc1	29	-	-	-	56	-
COc1ccc(-c2n[nH]c(C)c2-c2cc(OC)ccc2O)cc1	-	-	-	-	-	-
Cc1cc(C)c(S(=O)(=O)/N=C2/C=C(SCC(=O)O)C(=O)c3ccccc32)cc1C	.	.	30	37	-	.
N#C/C(=C/c1ccccc1[N+](=O)[O-])C(=O)NCc1ccco1	-	-	-	-	-	-
O=C(NNC(=O)c1ccccc1O)c1ccc(Cl)c(S(=O)(=O)N2CCc3ccccc32)c1	30	-	-	-	-	-
O=C(COC(=O)CNC(=O)c1ccccc1F)Nc1cccc(S(=O)(=O)N2CCCCCC2)c1	-	-	-	-	-	-
SMILES	pPAFAH FP inh	Fam108B counter	PAFAH2 FP inh	PAFAH1B3 FP inh	PAFAH1B2 FP inh	PME-1 primary
O=C(COC(=O)c1c[nH]c2ccccc12)Nc1ccc(F)cc1	30	.	77	-	-	-
CC(=O)C1C(c2ccc(O)cc2)NC(=O)NC1(O)C(F)(F)F (stereo not drawn)	-	-	-	-	-	-
O=C(/C=C/c1ccccc1[N+](=O)[O-])OCC(=O)c1ccccc1	25	-	-	-	-	-
O=C(COC(=O)CCC1CCCC1)Nc1cccc(S(=O)(=O)N2CCOCC2)c1	25	-	-	-	-	-
COc1cc(CNC(C)c2ccccc2)cc(Br)c1OCc1ccccc1 (stereo not drawn)	-	-	-	-	-	-
COc1ccc(S(=O)(=O)Nc2cccc(F)c2)cc1C	27	-	-	-	-	-
O=C(NCc1ccccc1)C12CC3CC(CC(Br)(C3)C1)C2	-	-	-	-	35	-
Cc1ccc(-c2c(C(=O)N/N=C/c3ccco3)nnn2-c2nonc2N)cc1	-	-	-	-	-	-
O=C(O)c1cccc(NC(CNS(=O)(=O)c2ccc(Cl)cc2)c2ccccc2)c1 (stereo not drawn)	26	-	-	-	75	-
CN=c1scc(C)n1/N=C/c1cc(Br)c(O)c(OC)c1	-	-	-	-	-	-

Source: PubChem (The Scripps Research Institute Molecular Screening Center)
